Here are results for 39 sequences from the supplement of paper PMC6555819.

This assay has as its system PPARg:RXRa 90nM:30nM, anti-RXR (NR concentration 90 nM, RXRa partner concentration 30 nM). Kind of assay: PBM binding z-score (relative to random genomic background probes); higher = stronger binding; sequences stand for … in GC…GCGATTGACAGCGTAGAATGAAGG
In short, it runs like this:
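Ligand-free nuclear receptor dimers were bound for 1 h to custom Agilent 4×180K protein-binding microarrays. Detection used antibodies against each partner (one per run). Binding z-scores rest on regression-normalized fluorescence, with random background probes as the reference.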
Sequence CCAGACAGGTGAGAAGGGAACTCAGCCTCGATTA gave a PBM binding z-score of -0.306.

With TAGACTAGGTCATTGGGCCAGTATAGTACGCATC, the PBM binding z-score amounted to 4.58. GCGACTGGCGCAAAGCAGGTTACCATAAGGTTGG: the PBM binding z-score is -0.475. As for CATACTGGGCCAAAGGTCATTGATTCCAATGCTC, the figure is 11.1; as for CCTAATGGGCCAAAAAGGTCATTGATGCCGATAA, 2.69; as for CCTAGTTGGTCAGGAGGTCACACCCCGGATATGA, 3.09. For the sequence ACAGACAGGTGAGTGAACGTAACTCAGCTGGACG, the PBM binding z-score is -0.308. TGAATGAGGTTCAAGATCAGGGAACGTGGCGTCG had a PBM binding z-score of 1.14. CCGACTGGGGGAAGGTTACCATAACGCACAGCCA displayed a PBM binding z-score of 1.37. Take TAGCCTAGGTCAGATCGCGCCAGTATACGCTATA: the PBM binding z-score came out at 0.595. The same measure for CGAACGAGGCCATGAGTTGATAGCAAATGCCGAT: 0.44; for TCTTGTAGATCAACAGAGGTTAAGAAAGTGCGCT: 1.98. With GCTCGGAGGACAAGGTCAGAGCCTTGTCCGTAGA, the PBM binding z-score was determined as 1.23. The same measure for ATCGAAAGGTCGTGAGGTGAGTATGCAGAAAGGC: 3.19. The same measure for CCTGCTAGGTCATGATCAGCTAATCTACAGTATG: 1.56; for CCTCGGAGGACAACAGGTGGTCAGAGCTGCCAGA: -1.37. For CCGAGTAGGTCATGGGGCATTCAGGCAACGGTGA, the PBM binding z-score came out at 7.69. In turn, CGTCAAAGTTCAAGGTAACGTACCAGAAAGCAGC returned a PBM binding z-score of 4.24. CGAACTAGGTCACTGACAGGACAGTGAATAGTAA gave a PBM binding z-score of 6.09. The same measure for CCTACTGGGCCACGAAAGGTCATTGCTTCAGTGA: 4.17; for CAAACTAGATCACCGGAAGGTCAAAGTCCGCATG: 1.84; for CCTAGTTGGTCAATGTCACACACGCTATAGGTAC: 0.257. As for CCTACTGGGCCATCACGTCATTGATATCAACGTT, the figure is 0.648. In turn, GCGACTGGGGCAAAGCAGGTTACCATAAGGTTGG registered a PBM binding z-score of 0.47.

The sequence TCTGCTAGGTCAACGATGGTCAGCTACTCTGCTA returned a PBM binding z-score of 2.47.

ACAAGCAGGCCAAGGGTCACTCAAGATTAGTCCG: the PBM binding z-score worked out at 7.51. The same measure for CCTAGCAGGCCAAGGTCACTCAAGCATTTCGCTT: 1.65. TCTCGGAGGACACGAAGGTCAGACCTTTCCAGAG registered a PBM binding z-score of 2.04. The same measure for GTACCAAGGTGAATAGGTCGTTAATGAGTAGGCG: 1.07; for TCTATTAGTTGATGGGCAACCGACGAGTCCGTTT: 2.29; for CGAACTAGGGCATCCAGGACAGTGAATACATTGA: 1.5.

In the case of TTACCTAGGTGAAGGTCGTTGATCCCTCTGTAGA, the PBM binding z-score was determined as 1.55. CGGACTGGGGCAAGGTTACCATAACGCACAGCCA registered a PBM binding z-score of 4.2.

Consider ACTATTAGTTGACTTAGGGCAACCGTTACGACGC, for which the PBM binding z-score came out at 0.461.

For CCGACTGGGGCTAAGGTTACCATACTCAGTACGA, the PBM binding z-score was 5.78. The same measure for AGAACGAGGGCATGCTGAGTTGATAGCAGAGTAG: 0.416; for ATATGTAGGTTATCGGTTCATTCAGTTTGCGCAT: 4.65; for TCATATAGGTAAACAGTTGAAAGTCCGTAAGTTA: 3.49. In turn, CAAACTACGTCACCGGAAGGTCAAAGTCCGCATG had a PBM binding z-score of 1.15.
